{"source": "PubChem BioAssay AID2535", "about": "(National Center for Advancing Translational Sciences (NCATS), 2010)", "note": "Values without a mark were called inactive. Calls follow the shape of the dose curve; as a rule, active = well fitted curve in the direction sought with a large enough effect; inconclusive = small, poorly fitted or top-dose-only effect, or effect the other way, or another doubt; inactive = no such curve, though single readings can be large or run the other way.", "data": [{"target": "Pyruvate kinase PKLR (Homo sapiens) (UniProt P30613)", "sequence (P30613 whole entry, looked up)": "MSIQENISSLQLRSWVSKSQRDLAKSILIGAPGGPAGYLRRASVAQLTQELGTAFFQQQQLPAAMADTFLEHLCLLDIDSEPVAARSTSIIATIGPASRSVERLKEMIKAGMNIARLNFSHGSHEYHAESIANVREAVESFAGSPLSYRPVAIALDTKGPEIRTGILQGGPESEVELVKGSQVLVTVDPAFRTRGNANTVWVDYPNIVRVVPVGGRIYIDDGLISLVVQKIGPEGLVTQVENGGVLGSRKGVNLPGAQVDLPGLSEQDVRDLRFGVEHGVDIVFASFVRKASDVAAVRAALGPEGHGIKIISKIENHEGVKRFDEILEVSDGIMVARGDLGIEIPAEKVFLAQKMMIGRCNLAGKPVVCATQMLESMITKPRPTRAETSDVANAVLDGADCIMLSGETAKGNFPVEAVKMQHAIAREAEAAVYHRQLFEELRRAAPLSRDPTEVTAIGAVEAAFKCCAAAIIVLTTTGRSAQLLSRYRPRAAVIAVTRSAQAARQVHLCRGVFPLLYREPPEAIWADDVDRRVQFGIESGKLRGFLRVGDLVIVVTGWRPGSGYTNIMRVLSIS", "assay": "Secondary Concentration-Response Assay for Activators of Human Liver Pyruvate Kinase: for Probe SAR;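 also: 0% = uninhibited enzyme wells on each plate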", "conditions": "purified hPK-L, ATP production, Kinase-Glo luminescence; series mostly up to 58.3 µM; activity change, positive = activation: at the top concentration", "summary_of_the_method": "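Purified human liver pyruvate kinase (0.1 nM) incubated 1 h at room temperature with compound, 0.5 mM PEP and 0.1 mM ADP in imidazole buffer pH 7.2; ATP formed read by Kinase-Glo luminescence, normalized to uninhibited wells.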", "units": {"activity change, positive = activation": "%"}, "values": [{"smiles": "CNc1cc2c(cc1S(=O)(=O)Nc1ccc(C)c(C)c1)CCC(=O)N2", "activity change, positive = activation": -8.71}, {"smiles": "O=C1CCc2cc(S(=O)(=O)Nc3cccnc3)ccc2N1", "activity change, positive = activation": 0.695}, {"smiles": "O=C1c2ccccc2C(=O)N1c1ccc2ccccc2n1", "activity change, positive = activation": -10.2}, {"smiles": "Cc1ccc(NS(=O)(=O)c2cc3c(cc2-c2ccsc2)NC(=O)CO3)cc1C", "activity change, positive = activation": 13.4}, {"smiles": "O=C1c2ccccc2C(=O)N1c1ncccc1O", "activity change, positive = activation": 4.65}, {"smiles": "Cc1ccc(NS(=O)(=O)c2ccc3c(c2)CCO3)cc1C", "activity change, positive = activation": -21.2}, {"smiles": "COc1ccccc1N1C(=O)c2ccccc2C1=O", "activity change, positive = activation": 7.74}, {"smiles": "N#Cc1ccc(NS(=O)(=O)c2ccc3c(c2)CCC(=O)N3)cc1", "activity change, positive = activation": 3.86}, {"smiles": "COc1ccc(OC2=NS(=O)(=O)c3ccccc32)cc1", "activity change, positive = activation": -3.39}, {"smiles": "COc1ccc(Nc2c(-c3ccc(C)o3)nc3ccccn23)cc1", "activity change, positive = activation": 2.05}, {"smiles": "O=C1c2ccccc2C(=O)N1c1noc2ccccc12", "activity change, positive = activation": -6.4}, {"smiles": "CSc1cc2c(s1)c1cnn(Cc3cccc(N)c3)c(=O)c1n2C", "activity change, positive = activation": 15.7}, {"smiles": "Cc1ccc(Nc2c(-c3ccc(C)s3)nc3ccccn23)cc1", "activity change, positive = activation": 3.95}, {"smiles": "Cc1ccc(NS(=O)(=O)c2cc3c(cc2C)OCC(=O)N3)cc1C", "activity change, positive = activation": 12}, {"smiles": "O=C1c2ccccc2C(=O)N1c1cccc2ncccc12", "activity change, positive = activation": 5.24}, {"smiles": "CC(C)Nc1cccc(S(=O)(=O)N2CCCN(S(=O)(=O)c3ccc4c(c3)OCCO4)CC2)c1", "activity change, positive = activation": 8.24}, {"smiles": "Cc1ccc(Nc2c(-c3ccc(C)o3)nc3ccccn23)cc1", "activity change, positive = activation": 0.661}, {"smiles": "Cc1ccc(NS(=O)(=O)c2ccc(F)cc2)cc1C", "activity change, positive = activation": -2.34}, {"smiles": "O=C1c2ccccc2C(=O)N1c1cccc2cccnc12", "activity change, positive = activation": 3.16}, {"smiles": "O=C1c2ccccc2C(=O)N1c1ccc(O)cc1", "activity change, positive = activation": 3.99}]}]}
